Source: PubChem BioAssay (National Center for Advancing Translational Sciences (NCATS))
BLM inh-1 – Bloom syndrome helicase (human) inhibition | P54132 | recombinant BLM DNA unwinding, fluorescence dequenching | Potency, µM (series often up to 56.1 µM), for the others: top-dose activity change, negative = inhibition, usual class: inhibitors | 350,000 tested, 0.2% active;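 also: plate controls were vehicle for no effect and no enzyme for full effect; nearly all actives have a fitted effect of over 35% in size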
FEN1 inh-1 – human FEN1 inhibition; P39748; Potency, µM (series often up to 114 µM), for inactives: at the top dose activity change, negative = inhibition, most hits filed as inhibitors; 390,000 tested, 0.35% active; Recombinant FEN1 flap cleavage, fluorescence, 15 min; AID 588795; also: % is scaled to controls: 0 for no effect and ±100 for the full control effect; nearly all actives have a fitted effect of over 65% in size
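Steps: FEN1 (10 nM) dispensed; compound added by pin tool; 15 min at room temperature; substrate added to 50 nM final; reads at 0 min and 15 min; data normalized and fitted (four-parameter Hill).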
RECQ1 inh-1 – inhibitors of human RECQ1 DNA helicase | P46063 | RECQ1 DNA unwinding, red fluorescence kinetic read | Potency, µM (top dose mostly 57.3 µM), inactives show at the top dose activity, negative = inhibition, usual class: inhibitors | 240,000 tested, 0.54% active;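 also: plate controls were vehicle for no effect and no enzyme for full effect; nearly all actives have a fitted effect of over 30% in size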
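RECQ1T1 50 nM; forked duplex (20 bp + 30-nt ss tails) 200 nM, ATP 2 mM final; pH 8.0, 2 mM MgCl2, 2.5 ug/ml poly(dI-dC); 15 min compound preincubation; discontinuous kinetic read over 2 h at RT.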
PGK inhibitor – inhibitors of T. brucei phosphoglycerate kinase; P07378; PGK/GAPDH coupled, Kinase-Glo luminescence, 60 min; Potency, µM (doses to about 57.5 µM), for the others: at the highest dose activity change, negative = inhibition, actives largely listed as inhibitors; 380,000 tested, 0.043% active; AID 602233; also: % is scaled to controls: 0 for no effect and ±100 for the full control effect; nearly all actives have a fitted effect of over 60% in size
Target sequence (P07378 whole entry, looked up): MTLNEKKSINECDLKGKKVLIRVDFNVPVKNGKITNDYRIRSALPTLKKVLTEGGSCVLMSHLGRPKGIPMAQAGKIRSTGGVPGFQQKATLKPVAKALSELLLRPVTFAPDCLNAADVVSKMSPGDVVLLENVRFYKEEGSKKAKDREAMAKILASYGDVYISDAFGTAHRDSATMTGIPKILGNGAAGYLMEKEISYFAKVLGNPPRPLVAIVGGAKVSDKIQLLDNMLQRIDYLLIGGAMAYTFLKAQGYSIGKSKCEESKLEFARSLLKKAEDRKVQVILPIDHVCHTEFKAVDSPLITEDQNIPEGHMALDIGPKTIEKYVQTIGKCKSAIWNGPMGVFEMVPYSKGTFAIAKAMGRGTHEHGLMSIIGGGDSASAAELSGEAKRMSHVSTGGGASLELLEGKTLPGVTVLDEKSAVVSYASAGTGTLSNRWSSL
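Recombinant glycosomal PGK reaction used 1,3-bisphosphoglycerate generated in-well by GAPDH (100nM final) in 100mM TEA pH 7.6, 5mM MgCl2, 0.01% Tween-20. After 60 minutes at room temperature, ATP was read by Kinase-Glo Plus luminescence end-point.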
APE1 inh-1 – APE1 (human) endonuclease inhibition | recombinant APE1, TAMRA/BHQ-2 abasic DNA cleavage fluorescence | 350,000 tested, 0.35% active | P27695 | Potency, µM (doses to about 65.8 µM), without a hit: top-dose activity change, negative = inhibition, actives largely listed as inhibitors;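 also: plate controls were vehicle for no effect and reference inhibitor for full effect; nearly all actives have a fitted effect of over 55% in size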
Target sequence (P27695 whole entry, looked up): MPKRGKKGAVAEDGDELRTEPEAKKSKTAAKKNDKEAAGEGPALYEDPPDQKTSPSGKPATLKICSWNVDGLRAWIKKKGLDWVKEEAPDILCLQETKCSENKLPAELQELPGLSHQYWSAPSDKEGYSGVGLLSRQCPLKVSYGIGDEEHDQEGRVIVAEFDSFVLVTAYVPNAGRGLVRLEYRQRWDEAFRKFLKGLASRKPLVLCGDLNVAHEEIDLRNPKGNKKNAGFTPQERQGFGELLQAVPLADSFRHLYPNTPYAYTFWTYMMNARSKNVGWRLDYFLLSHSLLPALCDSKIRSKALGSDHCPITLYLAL
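APE1 at 0.75 nM preincubated 15 min at room temperature with compound. Reaction then started with 50 nM double-stranded THF-abasic substrate labelled with TAMRA/BHQ-2, and 525/598 nm fluorescence read kinetically. Activity taken as third-minus-first read difference, normalized to DMSO and NSC13755 controls.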
DNA dye displace – counter-screen for APE1 inhibitors: DNA dye displacement; shares compounds with APE1 inh-1; DNA fluorescent dye displacement counterscreen, fluorescence; Potency, µM (titrated, usually from 28.5 µM), for the others: at the top dose activity change, negative = inhibition, hits mostly inhibitors; 480 tested, 7% active; AID 2564;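 also: loss of thiazole orange fluorescence as the dye is displaced from duplex DNA; 0% = ThO with dsDNA and no compound and -100% = ThO without dsDNA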
Endo IV inh – blocks E. coli endonuclease IV DNA cleavage | E. coli Endo IV, fluorogenic AP-site DNA cleavage | 560 tested, 4% active | shares compounds with APE1 inh-1 | AID 2565 | Potency, µM (series often up to 27.1 µM), without a hit: top-dose activity change, negative = inhibition, most hits filed as inhibitors;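 also: plate controls were uninhibited enzyme wells for no effect and no enzyme buffer wells for full effect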
APE1 inh-2 – APE1 (human) endonuclease inhibition, confirmation. shares compounds with APE1 inh-1. Potency, µM (series often up to 57.1 µM), for the others: top-dose activity change, negative = inhibition, hits mostly inhibitors. AID 2572. 750 tested, 44% active. purified APE1, fluorogenic abasic-site DNA cleavage; also: % is scaled to controls: 0 for no effect and ±100 for the full control effect; nearly all actives have a fitted effect of over 30% in size
APE1 FP inh – displaces DNA from human APE1 in FP assay; shares compounds with APE1 inh-1; APE1 binding to TAMRA-labelled double-stranded DNA, fluorescence polarization displacement; Potency, µM (top dose mostly 28.5 µM), without a hit: at the top dose activity, negative = inhibition, hits mostly inhibitors; 480 tested, 7% active; AID 2573; also: % is scaled to controls: 0 for no effect and ±100 for the full control effect
BLM inh-2 – BLM (human) helicase inhibition, confirmation; shares compounds with BLM inh-1; BLM DNA unwinding, fluorescence quenching, biochemical; Potency, µM, without a hit: max response, negative = inhibition, hits mostly inhibitors; 220 tested, 40% active; AID 2585;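 also: strand separation dequenches TAMRA so unwinding raises red fluorescence; series mostly up to about 69 µM; % is scaled to controls: 0 for no effect and ±100 for the full control effect; nearly all actives have a fitted effect of over 45% in size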
RECQ1 inh-2 – blocks human RECQ1 DNA unwinding. shares compounds with RECQ1 inh-1. recombinant RECQ1 DNA unwinding, red fluorescence. Potency, µM (top dose mostly 119 µM), for the others: at the top dose activity, negative = inhibition, usual class: inhibitors. 1,100 tested, 15% active; also: % is scaled to controls: 0 for no effect and ±100 for the full control effect; nearly all actives have a fitted effect of over 50% in size
FEN1 inh-2 – FEN1 inhibition, cherry-pick retest | shares compounds with FEN1 inh-1 | FEN1 flap cleavage, TAMRA/BHQ2 fluorogenic DNA substrate | Potency, µM, most hits filed as inhibitors | 880 tested, 79% active; also: nearly all actives have a fitted effect of over 60% in size
* = called active by the depositor; i = inactive; ? = inconclusive; . = no result given; [ ] = remark or other dose. The list is not random: actives were taken first. Their share in the collection is about 0.74%. Calls follow the shape of the dose curve; as a rule, active = well fitted curve in the direction sought with a large enough effect; inconclusive = small, poorly fitted or top-dose-only effect, or another doubt; inactive = no such curve, though single readings can be large; an effect the other way counts as inactive or inconclusive. Potency is read from the fitted curve at half-maximal effect.

SMILES	BLM inh-1	FEN1 inh-1	RECQ1 inh-1	PGK inhibitor	APE1 inh-1	DNA dye displace	Endo IV inh	APE1 inh-2	APE1 FP inh	others
O=c1cc(-c2ccc(O)c(O)c2)oc2c(C3O[C@H](CO)[C@@H](O)[C@H](O)[C@H]3O)c(O)cc(O)c12 (some centres not stated)	-3.5%	-18.4%	-14.8%	5.1%	0.891µM*	?	73.5%	?	-3.9%
Cc1cccc(-n2c(-c3ccc([N+](=O)[O-])cc3)nc3ccccc3c2=O)c1	-8.2%	-15.0%	-9.9%	1.9%	-0.8%	.	.	.	.
CCOC(=O)C1CCN(/C=C2/C(=O)NC(=O)N(Cc3ccco3)C2=O)CC1	28.8%	-34.8%	?	?	14.1µM*	4.5%	20.5%	3.16µM*	?
O=c1[nH]c(=S)n(Cc2ccco2)c(O)c1C=NCc1cccs1	6.1%	-12.4%	?	-3.2%	?	-9.3%	10.7%	-10.7%[24.4 µM]	-3.5%	RECQ1 inh-2=-26.4%
CC(C)CNC(=O)c1c(N)n(Cc2ccc3c(c2)OCO3)c2nc3ccccc3nc12	10µM*	-18.9%	i	-5.3%	-1.9%	.	.	.	.	BLM inh-2=-8.5%
CC(C)CCNC(=O)c1c(N)n(Cc2ccc3c(c2)OCO3)c2nc3ccccc3nc12	-26.8%	-1.7%	?	i	5.3%	.	.	.	.	RECQ1 inh-2=-17.8%
COC(=O)c1cncn1C(C)c1ccccc1 (configuration not stated)	2.3%	1.0%	-4.4%	-6.4%	3.9%	.	.	.	.
COCCCn1c(N)c(C(=O)OCCOC)c2nc3ccccc3nc21	-1.2%	-0.9%	8.4%	-11.5%	-5.5%	.	.	.	.
Cc1oc2ccc(OC(=O)N(C)C)cc2c1C(=O)OC(C)C	-2.9%	-2.3%	-7.8%	0.0%	-5.6%	.	.	.	.
Cc1cc(/C=C2\C(=O)NC(=O)N(Cc3ccccc3Cl)C2=O)c(C)n1-c1ccc(C(=O)O)cc1	-19.6%	-25.4%	?	?	11.2µM*	-12.0%	-3.0%	12.6µM*	?
CN1CCN2c3ccc(N)cc3CC3(C(=O)NC(=O)NC3=O)C2C1 (configuration not stated)	-21.3%	4.5%	8.2%	-0.6%	?	.	.	?	.
C[n+]1c2cc(N)ccc2cc2ccc(N)cc21	29.9%	8.91µM*	-24.4%	3.8%	.	.	-112.0%[57.1 µM]	6.31µM*	i
CCC1CN2CCc3cc(OC)c(OC)cc3C2CC1CC1NCCc2c1[nH]c1ccc(O)cc21 (configuration not stated)	.	-9.5%	.	1.5%	.	.	.	.	.
CN1C(=O)N(C)C(=O)C2(Cc3cc(N)ccc3N3CCN(c4ccccc4F)CC32)C1=O (configuration not stated)	-3.6%	.	-9.7%	.	-6.6%	.	.	.	.
Cc1c(C(c2ccccc2Cl)c2c(O)c3ccccc3oc2=O)c(=O)n(-c2ccccc2)n1C (configuration not stated)	3.6%	-0.4%	-6.5%	i	3.5%	.	.	.	.
Fc1ccc(CNCCc2ccccc2)cc1	3.0%	16.1%	-0.4%	-1.8%	-3.7%	.	.	.	.
O=C1NC(=O)N(Cc2ccco2)C(=O)/C1=C/C=C/c1ccco1	-2.5%	25.1µM*	10µM*	?	2.82µM*	9.9%	-5.9%	5.01µM*	?	FEN1 inh-2=42.6*
Nc1nc(/C(=C/CC(=O)O)C(=O)NC2C(=O)N3C(C(=O)O)=CCSC23)cs1 (configuration not stated)	-6.3%	.	-6.7%	.	.	1.6%[57.1 µM]	65.0%[57.1 µM]	?	-0.6%[57.1 µM]
CC(c1ccccc1)n1cncc1C(=O)O (configuration not stated)	-5.6%	-1.9%	-24.0%	-1.5%	?	.	.	-37.6%	.
Cn1cccc1/C=C1\C(=O)NC(=O)N(Cc2ccco2)C1=O	-20.5%	?	?	?	14.1µM*	-4.4%	23.2%	4.47µM*	-7.6%
NC(=O)c1ccc(N=Cc2c(O)n(Cc3ccco3)c(=O)[nH]c2=O)cc1	?	39.8µM*	?	?	31.6µM*	?	-10.1%	39.8µM*	-7.6%	RECQ1 inh-2=?
Cc1ccc(N2C(=O)NC(=O)/C(=C\c3cc(C)n(-c4ccc(C(=O)O)cc4)c3C)C2=O)cc1	-3.7%	-29.9%	.	-7.9%	2.2%	.	.	.	.
C=C(Cl)CCl	.	.	-7.3%	.	3.1%	.	.	.	.
CCCNC(=O)c1c(N)n(Cc2ccc3c(c2)OCO3)c2nc3ccccc3nc12	-8.8%	-10.3%	-7.2%	-4.3%	-6.0%	.	.	.	.
Cc1cc(/C=C2\C(=O)NC(=O)N(Cc3ccco3)C2=O)c(C)n1-c1ccc(C(=O)O)cc1	-1.7%	-22.2%	-25.1%	?	14.1µM*	-11.2%	7.7%	?	5.3%
O=C1NC(=O)N(Cc2ccc(F)cc2)C(=O)/C1=C\c1ccoc1	-19.7%	?	25.1µM*	-23.5%	28.2µM*	22.7%	3.0%	15.8µM*	5.6%
CNc1ccc2oc(C[C@@H]3OC4(CC[C@@H]3C)O[C@H]([C@@H](C)C(=O)c3ccc[nH]3)[C@H](C)C[C@H]4C)nc2c1C(=O)O (some centres not stated)	.	.	?	.	?	.	.	.	.	RECQ1 inh-2=9.3%
C=C1C(=O)O[C@H]2C[C@@H](C)[C@@H]3C=CC(=O)[C@@]3(C)C[C@H]12	-1.3%	1.1%	-7.0%	-8.9%	0.7%	.	.	.	.
O=C1CC(c2c(F)cccc2Cl)c2c(c3ccccc3oc2=O)O1 (configuration not stated)	-0.3%	8.4%	.	.	.	.	.	.	.
Nc1ccc2ccccc2c1	.	12.7%	-3.2%	-7.6%	-7.9%	.	.	.	.
